Measurements reported in PubChem BioAssay AID593 (National Center for Advancing Translational Sciences (NCATS), 2007).
In all, about 59,000 compounds went through this assay and about 540 (0.92%) were called active. Another 33% or so got no clear call; they are omitted. No stated cut-off is given here; in the data, active means max fluorescein-equivalent concentration above about 10 nM; inconclusive means between about 1.1 nM and that limit; inactive means weaker than that. Many of the other results were omitted from the sample, so actives are more common in it than they were.

experiment: qHTS Assay for Spectroscopic Profiling in Fluorescein Spectral Region; details: Compound autofluorescence, 480/540 nm; max fluorescein-equivalent concentration: stronger effect = higher value; outcome: fluorescein-equivalent
Summary of the method: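 Library compounds, added at multiple concentrations to pH 8.0 Tris buffer (100 mM), incubate 15 min at room temperature before CCD imaging at 480 nm excitation and 540 nm emission.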

Row | Compound | max fluorescein-equivalent concentration
1 | COCCNC(=O)C(C#N)c1nc2ccccc2nc1N1CCN(Cc2ccc3c(c2)OCO3)CC1 (stereo unspecified) | inactive
2 | CCn1c(=N)c(S(=O)(=O)c2ccc(F)cc2)cc2c(=O)n3ccccc3nc21 | 29 nM (active)
3 | CCOC(=O)N1CC=C2C(C#N)=C(N)C(C#N)(C#N)[C@H](c3cccs3)[C@H]2C1 | 12 nM (active)
4 | C=CCn1c(C)cc(C(=O)CN2C(=O)c3ccccc3C2=O)c1C | inactive
5 | COc1ccccc1CCn1c(=O)c(-c2cn(C)c3ccccc23)nc2cncnc21 | inactive
6 | Cc1ccc2nc(CC(=O)c3ccc4ccccc4c3)c(=O)[nH]c2c1 | inactive
7 | CSCCC(Nc1nc2ccccc2s1)C(=O)O (stereo unspecified) | inactive
8 | COc1ccc2oc(=O)c(C(=O)O)cc2c1 | 19 nM (active)
9 | COc1cc(OC)cc(C(=O)Nc2ccc(-c3nc4ccccc4o3)c(O)c2)c1 | inactive
10 | CCOc1ccc2nc(N3CCCN(C(=O)Nc4ccccc4C)CC3)c(C#N)cc2c1 | 29 nM (active)
11 | COc1ccc(N2CCN(C(=O)CSc3nc4cc(OC)c(OC)cc4cc3C#N)CC2)cc1 | inactive
12 | CCOCCCNS(=O)(=O)Cc1ccccc1 | inactive
13 | CCOC(=O)C1C(=O)NC(N2CCN(c3ccccc3)CC2)=NC1c1ccco1 (stereo unspecified) | inactive
14 | O=C(c1ccco1)N1CCC2(CC1)CCN(c1ncccn1)CC2 | inactive
15 | CCCN1CC=C2C(C#N)=C(N)C(C#N)(C#N)C(c3cc(OC)ccc3OC)C2C1 (stereo unspecified) | 10 nM (active)
16 | COc1ccc(-c2c3c(=O)n(C)c(=O)n(C)c3cn2NC(C)=O)cc1 | inactive
17 | CC1(C)S[C@@H]2[C@@H](NC(=O)[C@@H](N)c3ccccc3)C(=O)N2[C@H]1C(=O)O | inactive
18 | COc1cccc(-c2nc(Nc3ccncc3)c3ccccc3n2)c1 | inactive
19 | CCNc1ncc2ncc(=O)n(Cc3cccc(OC)c3)c2n1 | inactive
20 | CN1CCN(C(=O)c2ccc(NS(=O)(=O)c3ccccc3)cc2)CC1 | inactive
21 | CCOCC(=O)Nc1cc(OC)c(Cl)cc1OC | inactive
22 | Cc1ccccc1C(=O)Nc1cccc(-c2nnc(SCC(=O)O)n2C)c1 | inactive
23 | O=C(NCCc1ccco1)c1nn(Cc2ccccc2)c(=O)c2ccccc12 | inactive
24 | CC12CCC(C(=O)N(CCC#N)CCC#N)(CC1=O)C2(C)C (stereo unspecified) | inactive

Row | Compound | max fluorescein-equivalent concentration
25 | COc1ccccc1CNc1nc(-c2c(C)noc2C)nc2ccccc12 | inactive
26 | FC(F)(F)c1ccccc1-c1cc(NCc2ccccc2)ncn1 | inactive
27 | CCN(CC)S(=O)(=O)c1cccc(C(=O)Nc2cc(C)nn2-c2nc(C)cc(C)n2)c1 | inactive
28 | CCN(CC)c1ccc2oc(=O)c(C)nc2c1 | 140 nM (active)
29 | CC[N+](C)(CC)CCC[n+]1c(-c2ccccc2)c2cc(N)ccc2c2ccc(N)cc21 | 18 nM (active)
30 | Cc1cc(NC(=O)Nc2ccccc2)n(-c2ccccc2)n1 | inactive
31 | c1ccc2sc(SCCSc3nc4ccccc4s3)nc2c1 | inactive
32 | CC1(C)Cc2cccc(OCC(=O)Nc3nccs3)c2O1 | inactive
33 | O=C(O)C1CC=C(Cl)CC1C(=O)NCc1ccccc1 (stereo unspecified) | inactive
34 | CCOC(=O)c1cc2n(c1N)-c1ccccc1C2=O | 780 nM (active)
35 | S=c1[nH]nc(SCc2ccccc2Cl)c2[nH]cnc12 | inactive
36 | Oc1c(Br)cc(CN(Cc2cc(Br)c(O)c(Br)c2)C2CCCCC2)cc1Br | inactive
37 | COc1ccc(OCC(=O)OCC(=O)Nc2ccc(S(=O)(=O)N3CCCCC3)cc2)cc1 | inactive
38 | O=C(Nc1ccc(S(=O)(=O)N2CCCCC2)cc1)c1cnccn1 | inactive
39 | O=C(c1ccncc1)N1CCC2(CCCN(C(c3ccccc3)c3ccccc3)C2)CC1 | inactive
40 | CC(=O)N1CCN(c2ccc(NCc3ccc(C(C)C)cc3)cc2)CC1 | inactive
41 | CC1CN(C2CCN(C(=O)COc3ccccc3)CC2)CC(C)O1 (stereo unspecified) | inactive
42 | CC1(C)C(=O)C2(CCCCC2)C(=O)OC1c1cccs1 (stereo unspecified) | inactive
43 | COc1cccc(Cn2c(=O)c(CCc3ccccc3)nc3cnc(N(C)C)nc32)c1 | inactive
44 | CC[C@H](c1ccccc1)c1cc(C(C)(C)C)cc(C(C)(C)C)c1O | inactive
45 | CCON=C1C(C)(C)C(C)(C)C(C)(C)C1(C)C | inactive
46 | O=c1[nH]nc(Cc2ccccn2)c2ccccc12 | inactive
47 | O=C(COc1cccc(-n2cnnn2)c1)NCCC1=CCCCC1 | inactive
48 | O=C(O)c1c(Br)c(Br)c(Br)c(Br)c1C1c2ccc(O)cc2Oc2cc(O)ccc21 | 320 nM (active)

Row | Compound | max fluorescein-equivalent concentration
49 | C[C@@H]1CC[C@H]2[C@H](C)[C@H]3[C@H](C[C@H]4[C@@H]5CC=C6C[C@@H](O)CC[C@@]6(C)[C@@H]5C[C@@H](O)[C@]34C)N2C1 | inactive
50 | COc1cccc(Cn2c(=O)c(-c3cc(F)cc(F)c3)nc3cnc(OC)nc32)c1 | inactive
51 | Cc1ccsc1C(=O)OCC(=O)c1cc2ccccc2o1 | inactive
52 | CCCCCC(=O)Nc1ccc2oc(-c3ccncc3)nc2c1 | inactive
53 | CCOCCOC(=O)C1=C(C)N(C)C(=O)NC1c1ccccc1F (stereo unspecified) | inactive
54 | O=S(=O)(c1cccs1)N1CCN(Cc2ccccc2)CC1 | inactive
55 | CCOc1ccc(N=NS(=O)(=O)O)cc1 | inactive
56 | CCOC(=O)c1cc2ccccc2nc1C | inactive
57 | CN1CCC2(CC1)CCN(S(=O)(=O)c1ccccc1)CC2 | inactive
58 | CN(C)CCSS(=O)(=O)O | inactive
59 | CC1(C)Cc2ccccc2-c2nnc(-c3cccc(O)c3)n21 | inactive
60 | COc1ccccc1N1CCN(Cc2nnnn2CCc2ccccc2)CC1 | inactive
61 | CCCn1c(SCC(=O)c2ccc3c(c2)OCCO3)nnc1C(C)C | inactive
62 | COc1ccc(OC)c([C@H](O)CNC(=O)CN)c1 | inactive
63 | O=C(CNS(=O)(=O)c1cccc(C(F)(F)F)c1)Nc1ccccc1F | inactive
64 | CC(Sc1nncs1)C(=O)NCc1ccc2c(c1)OCO2 (stereo unspecified) | inactive
65 | CCCCCCn1c(CN2CCCC(C)C2)nc2c1c(=O)n(C)c(=O)n2C (stereo unspecified) | inactive
66 | Cc1ccc(-c2noc(CN3CCN(Cc4ccccc4)CC3)n2)cc1 | inactive
67 | CC(C)NC(=O)N1CC[C@@]2(CCCN(C(=O)c3cccc(F)c3)C2)C1 | 780 nM (active)
68 | Cc1ccc(C(c2nnnn2CS(=O)(=O)c2ccc(C)cc2)N2CCC(C(N)=O)CC2)cc1 (stereo unspecified) | inactive
69 | Cc1ccc(SCCN2C(=O)NC(C)(C)C2=O)cc1 | inactive
70 | COCCn1c(=O)c(C)nc2cnc(N(C)C)nc21 | inactive
71 | CCN(CC(=O)NCc1cccs1)c1nnnn1-c1ccccc1 | inactive
